# Measurements: PubChem BioAssay (Tox21)
# A number with no mark means an inactive call. Inconclusive results are not listed. Where a call stands in place of a potency, no number is given. Activity calls are given as the source filed them. Unless noted, calls come from the whole dose curve; as a rule, active = well fitted curve in the direction sought with a large enough effect in the repeat runs; inconclusive = weak or mixed curves; inactive = no such curve, though single readings can be large; an effect the other way counts as inactive or inconclusive.
# How the values were obtained:
# [1] = A CellTox Green Cytotoxicity Assay to monitor cytotoxicity in HEK293 cells - 32 hour (AID 1224881); note: nearly all actives have a fitted effect of over 40% in size; note: potency is the fitted concentration of half-maximal effect
# Procedure, shortened: (§1)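 Fluorescence from a DNA-binding dye excluded by viable cells was measured repeatedly in the same HEK293 wells (600 cells/well) during continuous compound exposure at 37 C. Each assay gives one read point: 0, 8, 16, 24, 32 or 40 h.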
# [2] = A CellTox Green Cytotoxicity Assay to monitor cytotoxicity in HepG2 cells - 32 hour (AID 1224883); note: nearly all actives have a fitted effect of over 50% in size; note: potency is the fitted concentration of half-maximal effect
# Procedure, shortened: (§2)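 Real-time cytotoxicity: fluorescence of a cell-impermeant cyanine dye binding DNA of dead HepG2 cells, measured repeatedly (0–40 h) during compound exposure at 37 C. Cells seeded 600/well with reagent, dosed after 5 h.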
# [3] = A CellTox Green Cytotoxicity Assay to monitor cytotoxicity in HEK293 cells - 8 hour (AID 1224884); note: nearly all actives have a fitted effect of over 35% in size; note: potency is the fitted concentration of half-maximal effect
# Procedure, shortened: as §1
# [4] = qHTS RealTime-Glo MT Cell Viability Assay in HepG2 cells - 16 hour (AID 1224885); note: nearly all actives have a fitted effect of over 50% in size
# Procedure, shortened: (§3)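 Cells + NanoLuc/prosubstrate dispensed (600 cells/well) → 5 h at 37 C/5% CO2 → compounds in DMSO transferred → 40 h incubation at 37 C, luminescence read at 0, 8, 16, 24, 32, 40 h.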
# [5] = A CellTox Green Cytotoxicity Assay to monitor cytotoxicity in HEK293 cells - 16 hour (AID 1224888); note: nearly all actives have a fitted effect of over 35% in size; note: potency is the fitted concentration of half-maximal effect
# Procedure, shortened: as §1
# [6] = qHTS RealTime-Glo MT Cell Viability Assay in HepG2 cells - 0 hour (AID 1224889); note: nearly all actives have a fitted effect of over 50% in size
# Procedure, shortened: as §3
# [7] = A CellTox Green Cytotoxicity Assay to monitor cytotoxicity in HepG2 cells - 8 hour (AID 1224890); note: nearly all actives have a fitted effect of over 45% in size
# Procedure, shortened: as §2
# [8] = qHTS assay to identify small molecule antagonists of the androgen receptor (AR) signaling pathway using the MDA cell line in the presence of 0.5 nM R1881 - cell viability counter screen (AID 1259242); note: nearly all actives have a fitted effect of over 45% in size
# Procedure, shortened: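 Live-cell protease activity was measured by CellTiter-Fluor fluorescence after 30 min. Before that, MDA-kb2 MMTV-luciferase cells had 16 hr at 37C without CO2, exposed to test compounds and 0.5 nM R1881 final.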
# [9] = molecular target: Estrogen receptor (Homo sapiens) (UniProt P03372); assay: qHTS assay to identify small molecule antagonists of the estrogen receptor alpha (ER-alpha) signaling pathway using the BG1 cell line in the presence of 0.1 nM 17-beta-estradiol (AID 1259244); note: nearly all actives have a fitted effect of over 50% in size
# Estrogen receptor (Homo sapiens), sequence (P03372 whole entry, looked up): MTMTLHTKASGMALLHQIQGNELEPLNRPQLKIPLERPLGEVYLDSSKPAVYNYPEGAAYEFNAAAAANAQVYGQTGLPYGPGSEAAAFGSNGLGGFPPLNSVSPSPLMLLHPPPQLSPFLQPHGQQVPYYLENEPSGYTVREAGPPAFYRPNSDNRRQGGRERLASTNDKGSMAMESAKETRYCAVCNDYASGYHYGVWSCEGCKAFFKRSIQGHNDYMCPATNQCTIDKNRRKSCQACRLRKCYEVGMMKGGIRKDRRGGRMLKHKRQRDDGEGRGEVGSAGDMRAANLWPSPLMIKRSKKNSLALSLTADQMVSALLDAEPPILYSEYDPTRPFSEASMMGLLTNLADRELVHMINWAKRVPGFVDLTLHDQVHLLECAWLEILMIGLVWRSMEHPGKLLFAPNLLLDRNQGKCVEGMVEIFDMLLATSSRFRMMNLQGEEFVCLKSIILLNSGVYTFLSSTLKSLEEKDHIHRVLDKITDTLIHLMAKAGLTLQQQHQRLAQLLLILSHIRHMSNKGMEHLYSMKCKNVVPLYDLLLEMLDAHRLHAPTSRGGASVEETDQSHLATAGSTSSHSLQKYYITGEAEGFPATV
# Procedure, shortened: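 Luciferase luminescence (ONE-Glo, 30 min at room temperature) was read after 22 hr at 37C exposure to compounds plus 17beta-estradiol at 0.1 nM final. Cells were VM7Luc4E2 with endogenous ER-alpha and an ERE-driven luciferase, pre-cultured 5 days in hormone-depleted medium.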
# [10] = qHTS assay to identify small molecule HDAC inhibitors (AID 1259364); note: nearly all actives have a fitted effect of over 45% in size; note: potency is the fitted concentration of half-maximal effect
# Procedure, shortened: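 Luminescence read after 30 min room-temperature HDAC-Glo incubation measures cellular class I/II HDAC activity. Compounds were applied for 2 hr at 37 C to HCT-116 wild-type cells seeded the day before.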
# [11] = qHTS assay to identify small molecule HDAC inhibitors - cell viability counter screen (AID 1259365)
# Procedure, shortened: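 Counter screen in wild-type HCT-116 cells: compounds dissolved in DMSO are pin-transferred onto overnight-plated cells and left 2hr at 37C. ATP-based CellTiter-Glo luminescence then measures viable cells.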
# [12] = qHTS assay to identify small molecule agonists of the sonic hedgehog signaling (Shh) pathway - cell viability counter screen (AID 1259366); note: nearly all actives have a fitted effect of over 50% in size
# Procedure, shortened: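 Cells are plated at 2,000 per well and left 4hr at 37C, 5% CO2 before compound addition. After 23hr of treatment, CellTiter-Fluor reagent is added for 1hr at 37C and fluorescence is measured.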
# [13] = qHTS assay to identify small molecule agonists of the sonic hedgehog signaling (Shh) pathway (AID 1259368; calls by dose curve;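 note: NIH/3T3-derived 3T3Gli1-Luc cells carrying a stable Gli1-driven firefly luciferase reporter; series mostly up to about 92 µM; nearly all actives have a fitted effect of over 15% in size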)
# Procedure, shortened: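 Luminescence was read after 30 min at room temperature with luciferase reagent. Before that, 3T3Gli1-Luc cells (NIH/3T3 clone, stable Gli1-Luc reporter; 2,000/well) were exposed to compounds for 24 hr at 37C, 5% CO2, compounds being added 4 hr post-plating.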
# [14] = qHTS RealTime-Glo MT Cell Viability Assay in HEK293 cells - 24 hour (AID 1224886)
# Procedure, shortened: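 Tox21 10K qHTS, HEK293, 600 cells/well, RealTime-Glo reagent co-dispensed with cells; 5 h preincubation, compound by pintool, 37 C, luminescence at 0–40 h.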
# [15] = qHTS assay to identify small molecule antagonists of the estrogen receptor alpha (ER-alpha) signaling pathway using the BG1 cell line in the presence of 0.1 nM 17-beta-estradiol - cell viability counter screen (AID 1259241); note: nearly all actives have a fitted effect of over 40% in size
# Procedure, shortened: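 Cells were plated and left 24 hr, compounds in DMSO were pinned in, 17beta-estradiol was added to 0.1 nM final, and after 22 hr CellTiter-Fluor reagent was added for 30 min before fluorescence was read.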
# [16] = molecular target: Androgen receptor (Homo sapiens) (UniProt P10275); assay: qHTS assay to identify small molecule antagonists of the androgen receptor (AR) signaling pathway using the MDA cell line in the presence of 0.5 nM R1881 (AID 1259243); note: nearly all actives have a fitted effect of over 50% in size; note: potency is the fitted concentration of half-maximal effect
# Androgen receptor (Homo sapiens), sequence (P10275 whole entry, looked up): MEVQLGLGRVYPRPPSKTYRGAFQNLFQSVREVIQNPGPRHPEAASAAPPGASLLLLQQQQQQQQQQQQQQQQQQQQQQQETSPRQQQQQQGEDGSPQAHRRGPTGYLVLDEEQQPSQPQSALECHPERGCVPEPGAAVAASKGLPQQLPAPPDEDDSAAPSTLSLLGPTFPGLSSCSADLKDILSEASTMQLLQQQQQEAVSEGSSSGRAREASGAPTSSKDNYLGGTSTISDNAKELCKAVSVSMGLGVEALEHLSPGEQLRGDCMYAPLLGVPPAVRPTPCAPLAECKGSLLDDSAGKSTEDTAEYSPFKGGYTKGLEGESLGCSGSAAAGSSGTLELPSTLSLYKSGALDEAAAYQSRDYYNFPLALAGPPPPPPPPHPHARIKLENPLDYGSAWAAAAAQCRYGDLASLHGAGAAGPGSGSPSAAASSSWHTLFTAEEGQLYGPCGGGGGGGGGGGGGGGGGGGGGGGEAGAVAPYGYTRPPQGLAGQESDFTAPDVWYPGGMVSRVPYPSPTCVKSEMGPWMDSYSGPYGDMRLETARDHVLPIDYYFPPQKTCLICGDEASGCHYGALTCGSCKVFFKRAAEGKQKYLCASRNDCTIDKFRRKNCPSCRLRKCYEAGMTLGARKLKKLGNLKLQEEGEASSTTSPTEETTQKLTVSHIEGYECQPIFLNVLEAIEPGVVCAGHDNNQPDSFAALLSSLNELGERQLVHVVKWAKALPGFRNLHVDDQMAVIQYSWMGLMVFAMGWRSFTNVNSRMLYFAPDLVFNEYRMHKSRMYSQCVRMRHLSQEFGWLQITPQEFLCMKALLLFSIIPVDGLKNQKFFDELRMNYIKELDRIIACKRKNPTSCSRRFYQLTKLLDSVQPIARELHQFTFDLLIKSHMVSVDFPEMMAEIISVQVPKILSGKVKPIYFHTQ
# Procedure, shortened: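 Luminescent reporter readout (ONE-Glo, 30 min, room temperature) after 16 hr co-treatment of MDA-kb2 cells with test compounds and 0.5 nM R1881 final, at 37C without CO2. The MMTV-driven luciferase responds to both AR and GR.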
# [17] = qHTS assay to identify small molecule antagonists of the sonic hedgehog signaling (Shh) pathway - cell viability counter screen (AID 1259367); note: nearly all actives have a fitted effect of over 55% in size
# Procedure, shortened: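 Conditioned medium drove Shh signaling in 3T3 Gli1-Luc cells exposed to compounds at 37C and 5% CO2. Viability was determined from CellTiter-Fluor fluorescence, with reagent incubated 1 hr after 23 hr of treatment.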
# [18] = qHTS RealTime-Glo MT Cell Viability Assay in HEK293 cells - 8 hour (AID 1224887); note: nearly all actives have a fitted effect of over 50% in size; note: potency is the fitted concentration of half-maximal effect
# Procedure, shortened: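 Luminescence, which tracks viable cell number through reduction of the prosubstrate to a NanoLuc substrate, was read over continuous 37 C culture. Cells (600/well) were premixed with reagent and rested 5 h before 23 nL of compound in DMSO was pinned.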
# [19] = qHTS assay to identify small molecule phospholipidosis (PLD) inducers (AID 1259344; active = well fitted curve in the direction sought with a large enough effect; an effect the other way counts as inactive or inconclusive)
# Procedure, shortened: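 After 4 h attachment on collagen I, HepG2 cells were dosed with compound alongside LipidTOX Red, kept 24 h at 37 C, fixed, and imaged for lamellar phospholipid pits.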
# [20] = A CellTox Green Cytotoxicity Assay to monitor cytotoxicity in HepG2 cells - 0 hour (AID 1224882); note: nearly all actives have a fitted effect of over 35% in size
# Procedure, shortened: as §2
smiles,measurement,setting,value
O=C(OCCCCCCOC(=O)c1ccccc1)c1ccccc1,Potency,[1],inactive
same,Potency,[2],inactive
same,Potency,[3],inactive
same,Potency,[4],inactive
same,Potency,[5],inactive
same,Potency,[6],inactive
same,Potency,[7],inactive
same,Potency,[8],inactive
same,Potency,[9],inactive
same,Potency,[10],inactive
same,Potency,[11],inactive
same,Potency,[12],inactive
same,outcome,[13],inactive
CC(C)CC(=O)C1C(=O)c2ccccc2C1=O,Potency,[1],inactive
same,Potency,[2],inactive
same,Potency,[3],inactive
same,Potency,[4],inactive
same,Potency,[14],inactive
same,Potency,[5],inactive
same,Potency,[6],inactive
same,Potency,[7],inactive
same,Potency,[15],inactive
same,Potency,[8],inactive
same,Potency,[16],48.6 µM (active)
same,Potency,[11],inactive
same,Potency,[17],inactive
same,outcome,[13],inactive
CC(=O)[O][Al][O]C(C)=O,Potency,[1],inactive
same,Potency,[2],inactive
same,Potency,[3],inactive
same,Potency,[4],inactive
same,Potency,[14],inactive
same,Potency,[18],inactive
same,Potency,[6],inactive
same,Potency,[7],inactive
same,Potency,[15],inactive
same,Potency,[8],inactive
same,Potency,[19],inactive
same,Potency,[10],inactive
same,Potency,[11],inactive
same,Potency,[12],inactive
same,Potency,[17],inactive
same,outcome,[13],inactive
CN1CCC(N(Cc2cccs2)c2ccccc2)CC1,Potency,[1],21.3 µM (active)
same,Potency,[2],21.3 µM (active)
same,Potency,[3],19 µM (active)
same,Potency,[4],inactive
same,Potency,[5],19 µM (active)
same,Potency,[6],inactive
same,Potency,[15],inactive
same,Potency,[8],inactive
same,Potency,[9],inactive
same,PLD induction,[19],-4.03% [at 7.66 µM]
same,outcome,[13],inactive
Nc1cc(C(=O)O)c(O)c(S(=O)(=O)O)c1,Potency,[1],inactive
same,Potency,[2],inactive
same,Potency,[3],inactive
same,Potency,[4],inactive
same,Potency,[18],inactive
same,Potency,[5],inactive
same,Potency,[6],inactive
same,Potency,[7],inactive
same,Potency,[15],inactive
same,Potency,[8],inactive
same,Potency,[10],inactive
same,Potency,[11],inactive
same,Potency,[17],inactive
same,outcome,[13],inactive
OC[C@H]1O[C@@H](OCCc2ccc(O)cc2)[C@H](O)[C@@H](O)[C@@H]1O,Potency,[1],inactive
same,Potency,[2],inactive
same,Potency,[3],inactive
same,Potency,[4],inactive
same,Potency,[18],inactive
same,Potency,[5],inactive
same,Potency,[6],inactive
same,Potency,[7],inactive
same,Potency,[15],inactive
same,Potency,[8],inactive
same,Potency,[9],inactive
same,Potency,[19],inactive
same,Potency,[10],inactive
same,Potency,[11],inactive
same,Potency,[12],inactive
same,Potency,[17],inactive
same,outcome,[13],inactive
COc1ccc2cccc(CCNC(C)=O)c2c1,Potency,[1],inactive
same,Potency,[3],inactive
same,Potency,[4],inactive
same,Potency,[14],inactive
same,Potency,[18],inactive
same,Potency,[5],inactive
same,Potency,[6],inactive
same,Potency,[15],inactive
same,Potency,[8],inactive
same,Potency,[16],inactive
same,Potency,[9],inactive
same,Potency,[10],inactive
same,Potency,[11],inactive
same,Potency,[12],inactive
same,Potency,[17],inactive
same,outcome,[13],inactive
CN1C[C@H]2c3ccccc3Oc3ccc(Cl)cc3[C@@H]2C1,Potency,[1],inactive
same,Potency,[2],26.8 µM (active)
same,Potency,[3],inactive
same,Potency,[4],inactive
same,Potency,[14],inactive
same,Potency,[18],inactive
same,Potency,[5],inactive
same,Potency,[7],inactive
same,Potency,[15],inactive
same,Potency,[8],inactive
same,Potency,[9],inactive
same,PLD induction,[19],1.39% [at 7.66 µM]
same,outcome,[13],inactive
CC(C)Nc1ccc(NC(C)C)c2c1C(=O)c1ccccc1C2=O,Potency,[1],25.5 µM (active)
same,Potency,[2],9.06 µM (active)
same,Potency,[3],inactive
same,Potency,[4],inactive
same,Potency,[18],inactive
same,Potency,[5],inactive
same,Potency,[6],inactive
same,Potency,[7],inactive
same,Potency,[15],inactive
same,Potency,[8],inactive
same,Potency,[10],12.7 µM (active)
same,Potency,[12],inactive
same,Potency,[17],inactive
same,outcome,[13],inactive
O=C(O)c1ccco1,Potency,[20],inactive
same,Potency,[2],inactive
same,Potency,[3],inactive
same,Potency,[4],inactive
same,Potency,[18],inactive
same,Potency,[6],inactive
same,Potency,[7],inactive
same,Potency,[15],inactive
same,Potency,[8],inactive
same,Potency,[9],inactive
same,Potency,[10],inactive
same,Potency,[11],inactive
same,Potency,[12],inactive
same,Potency,[17],inactive
same,outcome,[13],inactive
CCOC(=O)COC(=O)c1cc(Oc2ccc(C(F)(F)F)cc2Cl)ccc1[N+](=O)[O-],Potency,[20],inactive
same,Potency,[2],inactive
same,Potency,[3],inactive
same,Potency,[4],inactive
same,Potency,[18],49 µM (active)
same,Potency,[5],inactive
same,Potency,[7],inactive
same,Potency,[8],inactive
same,Potency,[10],inactive
same,Potency,[11],inactive
same,Potency,[12],inactive
same,Potency,[17],inactive
same,outcome,[13],inactive
COc1ccnc(CS(=O)c2nc3ccc(OC(F)F)cc3[nH]2)c1OC (stereo unspecified),Potency,[20],inactive
same,Potency,[2],inactive
same,Potency,[3],inactive
same,Potency,[4],inactive
same,Potency,[14],inactive
same,Potency,[18],inactive
same,Potency,[5],inactive
same,Potency,[6],inactive
same,Potency,[7],inactive
same,Potency,[15],inactive
same,Potency,[8],inactive
same,Potency,[9],inactive
same,Potency,[19],inactive
same,Potency,[10],inactive
same,Potency,[11],inactive
same,Potency,[12],inactive
same,Potency,[17],inactive
same,outcome,[13],inactive
Nc1cccc(S(=O)(=O)c2cccc(N)c2)c1,Potency,[20],inactive
same,Potency,[2],inactive
same,Potency,[3],inactive
same,Potency,[4],inactive
same,Potency,[14],inactive
same,Potency,[18],inactive
same,Potency,[5],inactive
same,Potency,[6],inactive
same,Potency,[7],inactive
same,Potency,[15],inactive
same,Potency,[8],inactive
same,Potency,[9],inactive
same,Potency,[11],inactive
same,Potency,[12],inactive
same,Potency,[17],inactive
same,outcome,[13],inactive
CCOCC(O)COc1ccc(NC(=O)CC[S+](C)C)cc1 (stereo unspecified),Potency,[20],inactive
same,Potency,[2],inactive
same,Potency,[3],inactive
same,Potency,[4],inactive
same,Potency,[14],inactive
same,Potency,[18],inactive
same,Potency,[5],inactive
same,Potency,[6],inactive
same,Potency,[7],inactive
same,Potency,[15],inactive
same,Potency,[8],inactive
same,Potency,[9],inactive
same,Potency,[19],inactive
same,Potency,[11],inactive
same,Potency,[12],inactive
same,Potency,[17],inactive
same,outcome,[13],inactive
CCOC(=O)Cc1cccc2ccccc12,Potency,[1],inactive
same,Potency,[3],inactive
same,Potency,[4],inactive
same,Potency,[14],inactive
same,Potency,[18],inactive
same,Potency,[5],inactive
same,Potency,[15],inactive
same,Potency,[8],inactive
same,Potency,[9],inactive
same,Potency,[10],inactive
same,Potency,[11],inactive
same,Potency,[12],inactive
same,Potency,[17],inactive
same,outcome,[13],inactive
